Measurements reported in PubChem BioAssay (Tox21).
Unmarked numbers belong to inactive results. Inconclusive results are not listed. Entries that show only a call come without a potency. The source made the active and inactive calls. Unless noted, calls come from the whole dose curve; as a rule, active = well fitted curve in the direction sought with a large enough effect in the repeat runs; inconclusive = weak or mixed curves; inactive = no such curve, though single readings can be large; an effect the other way counts as inactive or inconclusive.

Legend:
[1] = qHTS assay to identify small molecule antagonists of the progesterone receptor (PR) signaling pathway - cell viability counter screen (AID 1346798); note: nearly all actives have a fitted effect of over 50% in size; note: potency is the fitted concentration of half-maximal effect
Procedure, shortened: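 Following a 4 hr attachment, PR-UAS-bla HEK293T cells in charcoal-stripped FBS medium were exposed to compounds with R5020 for 16 hr; CellTiter-Glo was added and luminescence read after 30 min at room temperature.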

[2] = qHTS assay to identify small molecule agonists of the progesterone receptor (PR) signaling pathway - cell viability counter screen (AID 1346799; calls by dose curve; note: nearly all actives have a fitted effect of over 45% in size)
Procedure, shortened: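 Here, 3,000 PR-UAS-bla HEK293T cells per well were treated with compounds for 16 hr after a 6 hr preincubation at 37C and 5% CO2; cell viability is the CellTiter-Glo luminescence signal.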

[3] = qHTS assay to identify small molecule antagonists of the TGF-beta/Smad signaling pathway - cell viability counter screen (AID 1346824); note: nearly all actives have a fitted effect of over 50% in size
Procedure, shortened: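 SBE-bla HEK 293T cells, incubated overnight, then compound plus 0.25 ng/mL TGF-beta1 (stock added) for 5 hr at 37 C. Viability was read in the same wells by CellTiter-Glo luminescence after 30 min at room temperature.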

[4] = qHTS assay to identify small molecule agonists of the TGF-beta/Smad signaling pathway - cell viability counter screen (AID 1346829); note: top concentration of the series differs between compounds; nearly all actives have a fitted effect of over 45% in size
Procedure, shortened: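 CellTiter-Glo luminescence readout; SBE-bla HEK 293T cells, overnight plating, compound 5 hr at 37 C/5% CO2, then bla substrate 2 hr RT, then CellTiter-Glo 30 min RT.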

[5] = Human pregnane X receptor (PXR) small molecule agonists, qHTS cell viability counter screen (AID 1346977); note: nearly all actives have a fitted effect of over 50% in size; note: potency is the fitted concentration of half-maximal effect
Procedure, shortened: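 Tox21 qHTS format; PXR-Luc HepG2, 2,000/well, charcoal-stripped FBS 5%. Cpd exposure 24hr. Read: CellTiter-Fluor fluorescence, multiplexed with luciferase.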

[6] = Caspase-3/7 induction in HepG2 cells by small molecules, qHTS assay (AID 1346978); note: nearly all actives have a fitted effect of over 15% in size; note: potency is the fitted concentration of half-maximal effect
Procedure, shortened: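 Wild-type HepG2 cells, 2,000/well, settled 5 hr at 37 C and 5% CO2, then compound-treated for 17 hr; caspase-3/7 activity read by luminescent Caspase-Glo 3/7 after 30 min at room temperature.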

[7] = Caspase-3/7 induction in CHO-K1 cells by small molecules, qHTS assay (AID 1346980); note: nearly all actives have a fitted effect of over 15% in size
Procedure, shortened: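 Wild-type CHO-K1 cells exposed to compounds for 17hr at 37 C, 5% CO2. Caspase-3/7 activity then measured by Caspase-Glo 3/7 luminescence after 30min at room temperature.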

[8] = Caspase-3/7 induction in HepG2 cells by small molecules, qHTS cell viability counter screen (AID 1346981); note: nearly all actives have a fitted effect of over 30% in size; note: potency is the fitted concentration of half-maximal effect
Procedure, shortened: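 Multiplexed with the caspase-3/7 assay: HepG2 cells, 16 hr compound treatment, CellTiter-Fluor viability detection by fluorescence.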

[9] = biological target: Nuclear receptor subfamily 1 group I member 2 (Homo sapiens) (UniProt O75469); assay: Human pregnane X receptor (PXR) small molecule agonists, qHTS assay (AID 1346982); note: nearly all actives have a fitted effect of over 35% in size; note: potency is the fitted concentration of half-maximal effect
Sequence of Nuclear receptor subfamily 1 group I member 2 (Homo sapiens) (O75469 whole entry, looked up): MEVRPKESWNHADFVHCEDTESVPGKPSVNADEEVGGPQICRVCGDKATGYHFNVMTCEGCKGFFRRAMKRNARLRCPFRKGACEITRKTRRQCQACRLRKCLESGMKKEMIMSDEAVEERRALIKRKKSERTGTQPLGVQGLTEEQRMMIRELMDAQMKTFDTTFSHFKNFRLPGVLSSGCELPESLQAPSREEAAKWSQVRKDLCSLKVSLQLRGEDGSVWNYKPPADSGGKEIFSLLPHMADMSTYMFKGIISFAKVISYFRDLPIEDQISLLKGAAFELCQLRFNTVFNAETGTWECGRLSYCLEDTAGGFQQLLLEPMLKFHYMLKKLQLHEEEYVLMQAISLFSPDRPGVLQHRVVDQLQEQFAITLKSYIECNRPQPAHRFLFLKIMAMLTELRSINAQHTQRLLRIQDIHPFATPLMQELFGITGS
Procedure, shortened: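 We seeded PXR-Luc HepG2 cells in assay medium containing 5% charcoal-stripped FBS, added compounds 5 hr later, incubated 24 hr, and read luminescence with ONE-Glo reagent.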

[10] = biological target: Nuclear receptor subfamily 1 group I member 2 (Homo sapiens) (UniProt O75469); assay: CYP3A4 induction through human pregnane X receptor (PXR) by small molecules, qHTS assay (AID 1346984); note: nearly all actives have a fitted effect of over 40% in size
Procedure, shortened: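 qHTS, concentration-response format: HepG2 DPX-2 line, PXR/CYP3A4-luc. Exposure 24 h, 37C. Substrate Luciferin-IPA 3uM final, 3 h. Detection One-Glo, 30 min RT.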

[11] = biological target: Nuclear receptor subfamily 1 group I member 2 (Homo sapiens) (UniProt O75469); assay: Human pregnane X receptor (PXR) activation by small molecules, qHTS assay (AID 1346985); note: nearly all actives have a fitted effect of over 40% in size; note: potency is the fitted concentration of half-maximal effect
Procedure, shortened: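 DPX-2 cells (HepG2 co-transfected with a PXR response element and a CYP3A4-promoter luciferase construct) were seeded at 2,000 per well, rested 5 hr at 37C, then exposed to DMSO-dissolved compounds for 24 hr. Activation was read as luciferase luminescence.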

[12] = biological target: Cytochrome P450 2D6 (Homo sapiens) (UniProt P10635); assay: Cytochrome P450 Family 2 Subfamily D Member 6 (CYP2D6) small molecule antagonists: luciferase reporter qHTS assay (AID 1671196); note: nearly all actives have a fitted effect of over 50% in size; note: potency is the fitted concentration of half-maximal effect
Sequence of Cytochrome P450 2D6 (Homo sapiens) (P10635 whole entry, looked up): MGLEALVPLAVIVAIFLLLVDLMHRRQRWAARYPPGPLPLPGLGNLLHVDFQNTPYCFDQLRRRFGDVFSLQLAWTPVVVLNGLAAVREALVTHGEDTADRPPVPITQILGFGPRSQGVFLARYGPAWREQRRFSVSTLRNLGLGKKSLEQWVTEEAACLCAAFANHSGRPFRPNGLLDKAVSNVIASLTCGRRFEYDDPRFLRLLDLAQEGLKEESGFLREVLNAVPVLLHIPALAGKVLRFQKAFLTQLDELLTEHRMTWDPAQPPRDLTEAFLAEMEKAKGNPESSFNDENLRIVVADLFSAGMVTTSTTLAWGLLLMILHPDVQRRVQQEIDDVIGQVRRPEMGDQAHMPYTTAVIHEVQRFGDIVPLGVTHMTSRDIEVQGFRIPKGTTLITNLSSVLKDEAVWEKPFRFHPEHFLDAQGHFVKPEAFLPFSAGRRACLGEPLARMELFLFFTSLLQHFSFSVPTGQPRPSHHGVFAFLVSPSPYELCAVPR
Procedure, shortened: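 Luminescence (RLU), read 20 min after detection reagent, indicated CYP2D6 conversion of proluciferin to luciferin during a 1 h NADPH-dependent reaction at room temperature.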

[13] = biological target: Progesterone receptor (Homo sapiens) (UniProt P06401); assay: qHTS assay to identify small molecule agonists of the progesterone receptor (PR) signaling pathway (AID 1346784; calls by dose curve; note: nearly all actives have a fitted effect of over 30% in size)
Sequence of Progesterone receptor (Homo sapiens) (P06401 whole entry, looked up): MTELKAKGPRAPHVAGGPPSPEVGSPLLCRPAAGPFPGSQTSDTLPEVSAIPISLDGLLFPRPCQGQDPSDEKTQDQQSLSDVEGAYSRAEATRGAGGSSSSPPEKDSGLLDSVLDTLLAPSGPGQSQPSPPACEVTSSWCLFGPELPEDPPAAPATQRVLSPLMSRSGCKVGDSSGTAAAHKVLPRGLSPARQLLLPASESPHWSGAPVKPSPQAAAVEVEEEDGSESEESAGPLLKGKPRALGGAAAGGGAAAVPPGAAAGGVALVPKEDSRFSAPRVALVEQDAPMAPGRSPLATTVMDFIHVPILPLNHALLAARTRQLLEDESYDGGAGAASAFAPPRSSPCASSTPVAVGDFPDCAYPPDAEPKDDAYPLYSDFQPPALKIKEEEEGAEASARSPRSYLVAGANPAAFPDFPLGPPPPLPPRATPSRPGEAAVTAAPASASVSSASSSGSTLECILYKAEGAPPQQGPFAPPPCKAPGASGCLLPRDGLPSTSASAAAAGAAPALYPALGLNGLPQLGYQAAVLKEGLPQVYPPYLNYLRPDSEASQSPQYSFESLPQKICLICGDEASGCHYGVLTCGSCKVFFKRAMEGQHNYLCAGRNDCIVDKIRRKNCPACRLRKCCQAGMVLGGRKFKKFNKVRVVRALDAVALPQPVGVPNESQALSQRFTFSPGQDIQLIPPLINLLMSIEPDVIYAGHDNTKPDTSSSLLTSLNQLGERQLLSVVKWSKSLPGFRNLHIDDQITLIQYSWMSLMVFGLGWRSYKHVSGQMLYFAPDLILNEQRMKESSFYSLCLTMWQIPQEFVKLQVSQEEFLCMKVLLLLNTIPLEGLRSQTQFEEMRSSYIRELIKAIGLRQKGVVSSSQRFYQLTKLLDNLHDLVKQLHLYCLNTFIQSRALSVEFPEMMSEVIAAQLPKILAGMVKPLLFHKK
Procedure, shortened: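 Compounds were tested for PR agonism in HEK 293T cells bearing a beta-lactamase gene under UAS control. Treatment lasted 16 hr at 37C; signal came from fluorescence of a FRET substrate.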

[14] = qHTS assay to identify small molecule agonists of the TGF-beta/Smad signaling pathway (AID 1346859; active = well fitted activation curve with a large enough effect in the signal ratio in the repeat runs, not every such curve was filed as active; the % refers to the signal ratio; note: series mostly up to about 77 µM)
Procedure, shortened: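 Each well held 4,000 SBE-bla HEK 293T cells incubated overnight before compound addition; 5 hr later the cleavable FRET substrate went on for 2 hr at room temperature, and fluorescence was read at two emissions.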

[15] = biological target: Thyrotropin-releasing hormone receptor (Homo sapiens) (UniProt P34981); assay: qHTS assay to identify small molecule agonists of the thyrotropin-releasing hormone receptor (TRHR) signaling pathway (AID 1346891; calls by dose curve; note: series mostly up to about 58 µM)
Sequence of Thyrotropin-releasing hormone receptor (Homo sapiens) (P34981 whole entry, looked up): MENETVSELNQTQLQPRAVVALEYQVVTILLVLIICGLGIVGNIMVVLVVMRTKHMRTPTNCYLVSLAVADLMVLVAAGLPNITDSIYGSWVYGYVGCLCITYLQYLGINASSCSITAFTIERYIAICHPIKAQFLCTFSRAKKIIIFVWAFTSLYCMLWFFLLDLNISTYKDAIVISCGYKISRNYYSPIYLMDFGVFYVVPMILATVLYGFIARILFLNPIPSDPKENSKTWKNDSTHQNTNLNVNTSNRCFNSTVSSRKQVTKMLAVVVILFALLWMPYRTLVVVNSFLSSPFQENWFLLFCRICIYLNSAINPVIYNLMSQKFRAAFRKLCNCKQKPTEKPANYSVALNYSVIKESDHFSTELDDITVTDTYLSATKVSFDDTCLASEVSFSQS
Procedure, shortened: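 Screening of agonists relied on calcium signalling in HEK293 cells expressing human TRHR: dye loading 2 h at 37 °C preceded compound addition and a 3-min fluorescence time course.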

[16] = Caspase-3/7 induction in CHO-K1 cells by small molecules, qHTS cell viability counter screen (AID 1346979); note: nearly all actives have a fitted effect of over 35% in size; note: potency is the fitted concentration of half-maximal effect
Procedure, shortened: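 CellTiter-Fluor viability check, qHTS format: wild-type CHO-K1, 16hr compound treatment, 1hr reagent incubation, fluorescence read.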

[17] = biological target: Thyrotropin-releasing hormone receptor (Homo sapiens) (UniProt P34981); assay: qHTS assay to identify small molecule antagonists of the thyrotropin-releasing hormone receptor (TRHR) signaling pathway (AID 1346877; active = well fitted inhibition curve with a large enough effect in the repeat runs, not every such curve was filed as active; note: series mostly up to about 51 µM)
Procedure, shortened: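 Screening used HEK293 cells engineered with TRHR, with a brief 5 min room-temperature compound exposure preceding addition of TRH to 1 nM. The read-out was kinetic calcium-dye fluorescence, concentration-response from 15 doses in triplicate.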

[18] = biological target: Progesterone receptor (Homo sapiens) (UniProt P06401); assay: qHTS assay to identify small molecule antagonists of the progesterone receptor (PR) signaling pathway (AID 1346795; active = well fitted inhibition curve with a large enough effect in the signal ratio in the repeat runs, not every such curve was filed as active; the % refers to the signal ratio; note: potency is the fitted concentration of half-maximal effect)
Procedure, shortened: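 In HEK293T cells bearing the PR-UAS-bla reporter, compound effects on promegestone-driven (1 nM) beta-lactamase expression are assessed after 16 hr using a fluorescent FRET substrate incubated 2 hr at room temperature.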

Structure (SMILES)	Potency [1]	Potency [2]	outcome [3]	outcome [4]	Potency [5]	Potency [6]	outcome [7]	Potency [8]	Potency [9]	Potency [10]	Potency [11]	Potency [12]	Potency [13]	outcome [14]	Potency [15]	Potency [16]	outcome [17]	Potency [18]
CO/N=C1\CN(c2nc3c(cc2F)c(=O)c(C(=O)O)cn3C2CC2)CC1CN (stereo not given)	inactive	inactive	inactive	inactive	inactive	inactive	inactive	inactive	inactive	inactive	inactive	inactive	–	–	–	–	–	–
C/C=C/C=C/CCCCCCCO	–	–	inactive	inactive	–	inactive	inactive	inactive	61.1 µM (active)	–	–	–	inactive	inactive	inactive	–	–	–
COc1cc2c(N3CCN(C(=O)Nc4ccc(OC(C)C)cc4)CC3)ncnc2cc1OCCCN1CCCCC1	inactive	inactive	inactive	inactive	23.7 µM (active)	inactive	inactive	–	inactive	–	–	15.5 µM (active)	inactive	inactive	inactive	23.7 µM (active)	–	–
CCOC(=O)CC(=O)C(=O)OCC	15.4 µM (active)	–	inactive	inactive	inactive	inactive	inactive	inactive	–	–	–	inactive	–	inactive	inactive	inactive	inactive	–
Cc1nc2ccccn2c(=O)c1CCN1CCC(C(=O)c2ccc(F)cc2)CC1	inactive	inactive	inactive	–	–	inactive	inactive	inactive	inactive	–	–	4.36 µM (active)	–	inactive	inactive	inactive	inactive	–
O=C(c1ccc(O)cc1)c1ccc(Cl)cc1	inactive	–	inactive	inactive	–	inactive	inactive	inactive	24.9 µM (active)	–	–	64.7 µM (active)	–	–	inactive	–	inactive	–
c1cc[c]([Bi]([c]2ccccc2)[c]2ccccc2)cc1	–	–	inactive	inactive	inactive	inactive	inactive	inactive	15.4 µM (active)	–	–	–	–	inactive	inactive	61.1 µM (active)	–	–
Nc1ccc(Cl)cc1[N+](=O)[O-]	inactive	inactive	–	inactive	inactive	inactive	inactive	–	60.5 µM (active)	–	–	–	inactive	inactive	inactive	–	inactive	–
O=c1[nH]c2ccc(S(=O)CCN3CCC(Cc4ccc(F)cc4)CC3)cc2o1 (stereo not given)	–	–	inactive	inactive	–	inactive	inactive	–	inactive	–	–	35.6 µM (active)	inactive	–	inactive	54.5 µM (active)	inactive	–
Fc1ccccc1[C@@H](F)COC1CCC(Nc2ncnc3[nH]ncc23)CC1 (stereo not given in full)	–	–	inactive	inactive	27.3 µM (active)	inactive	inactive	–	inactive	–	–	–	–	–	inactive	30.6 µM (active)	inactive	27.3 µM (active)
CC(=O)[C@H]1CC[C@H]2[C@@H]3C=CC4=CC(=O)CC[C@@]4(C)[C@@H]3CC[C@]12C	–	inactive	inactive	inactive	inactive	inactive	inactive	inactive	26.6 µM (active)	inactive	inactive	inactive	–	–	inactive	–	inactive	inactive
NC(=O)N(O)[C@@H]1C=C[C@H](Oc2cccc(Oc3ccc(F)cc3)c2)C1	–	–	inactive	inactive	–	inactive	inactive	inactive	–	–	–	5.03 µM (active)	–	inactive	–	68.6 µM (active)	–	–
CO[C@@]12[C@H](COC(N)=O)C3=C(C(=O)C(C)=C(N)C3=O)N1C[C@@H]1N[C@@H]12	inactive	–	inactive	inactive	11.9 µM (active)	11.9 µM (active)	inactive	11.9 µM (active)	inactive	–	inactive	–	inactive	inactive	–	13.3 µM (active)	–	–
CCc1c2c(nc3ccc(OC(=O)N4CCC(N5CCCCC5)CC4)cc13)-c1cc3c(c(=O)n1C2)COC(=O)[C@]3(O)CC	inactive	inactive	–	inactive	inactive	–	inactive	–	–	inactive	inactive	inactive	–	inactive	inactive	inactive	inactive	inactive
O=C(C(=O)c1ccccc1)c1ccccc1	inactive	inactive	inactive	inactive	inactive	inactive	inactive	inactive	inactive	–	–	31.6 µM (active)	–	inactive	inactive	inactive	inactive	inactive
O=C(O)c1cccnc1C(=O)O	inactive	inactive	inactive	inactive	inactive	inactive	inactive	inactive	inactive	–	–	inactive	–	inactive	–	inactive	–	inactive
Cc1oc(C)c(C(=O)Nc2ccccc2)c1C	inactive	inactive	–	–	inactive	inactive	inactive	inactive	–	–	–	56.4 µM (active)	inactive	inactive	inactive	27.3 µM (active)	–	–
Cc1ccc(Nc2nccc(N(C)c3ccc4c(C)n(C)nc4c3)n2)cc1S(N)(=O)=O	–	–	inactive	–	–	inactive	inactive	–	2.66 µM (active)	–	–	inactive	inactive	inactive	inactive	26.6 µM (active)	inactive	–
Cc1c(C(=O)NN2CCCCC2)nn(-c2ccc(Cl)cc2Cl)c1-c1ccc(Cl)cc1	–	–	inactive	inactive	–	inactive	inactive	–	–	inactive	inactive	inactive	inactive	–	–	26.6 µM (active)	–	–
O=C(O)c1cccc(O)c1	inactive	inactive	inactive	inactive	inactive	inactive	inactive	inactive	inactive	–	–	inactive	inactive	–	inactive	inactive	–	–
CCOc1cc(N)c(Cl)cc1C(=O)NCC1CN(Cc2ccc(F)cc2)CCO1 (stereo not given)	inactive	inactive	inactive	inactive	–	inactive	inactive	–	–	inactive	12.6 µM (active)	inactive	inactive	inactive	–	inactive	–	–
CN(C(=O)C(Cl)Cl)c1ccc(OC(=O)c2ccco2)cc1	inactive	inactive	inactive	inactive	inactive	inactive	inactive	inactive	inactive	–	–	inactive	–	inactive	inactive	inactive	inactive	inactive
CCCOc1ccc(S(=O)(=O)N2CCN(CC)CC2)cc1-c1nc2c(CC)n(Cc3ccccn3)nc2c(=O)[nH]1	–	inactive	inactive	inactive	–	inactive	inactive	–	10.9 µM (active)	–	–	inactive	–	–	inactive	inactive	inactive	–
CC1=CC(O)CC(C)(C)C1 (stereo not given)	inactive	inactive	inactive	inactive	inactive	inactive	inactive	inactive	inactive	–	–	inactive	–	–	–	inactive	–	–
